PubChem BioAssay (Tox21)
“And” between values parts separate entries of the source, which are not always exact repeats. Equal entries are not always repeated. Results filed as inconclusive are left out. Where a call stands in place of a potency, no number is given. More than one record can exist for a structure, and the calls need not agree. The source made the active and inactive calls. Unless noted, calls come from the whole dose curve.

Columns and labels:
[1] = Nuclear factor erythroid 2-related factor 2/antioxidant responsive element (Nrf2/ARE) small molecule agonists: qHTS cell viability counter screen in human keratinocytes (AID 1919968; active = well fitted curve in the direction sought with a large enough effect in the repeat runs; an effect the other way counts as inactive or inconclusive; note: nearly all actives have a fitted effect of over 55% in size)
Method in brief: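 KeratinoSens cells (HaCaT keratinocytes stably carrying an ARE-luciferase reporter) were seeded at 1,500 cells/well and rested 5 h at 37 C/5% CO2. They were then exposed to compounds in DMSO for 23 h. Viability was read by CellTiter-Fluor fluorescence after 1 h.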

[2] = Nuclear factor erythroid 2-related factor 2/antioxidant responsive element (Nrf2/ARE) small molecule agonists: luciferase reporter gene qHTS assay in human keratinocytes (AID 1919969); note: nearly all actives have a fitted effect of over 35% in size
[3] = molecular target: Gonadotropin-releasing hormone receptor (Homo sapiens) (UniProt P30968); test: Human gonadotropin-releasing hormone receptor (GnRHR) small molecule agonists, calcium flux assay in GnRHR-HEK293 cells (AID 1920063); note: nearly all actives have a fitted effect of over 35% in size
Method in brief: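 HEK293 cells stably expressing human GnRHR were plated 18 h at 37 °C, loaded with calcium dye 1 h at 37 °C, then given compound in agonist mode; fluorescence (Ex/Em 480/540) read kinetically for 3 min at 1 s intervals.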

[4] = molecular target: KiSS-1 receptor (Homo sapiens) (UniProt Q969F8); test: Human kisspeptin (KISS1R) small molecule agonists, calcium flux assay in KISS1R-HEK293 cells (AID 1920064; active = well fitted curve in the direction sought with a large enough effect in the repeat runs; an effect the other way counts as inactive or inconclusive)
Method in brief: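 HEK293 cells stably expressing human KISS1R were plated 18 h at 37 °C, loaded with calcium dye for 1 h at 37 °C, then given compound by pin tool. Fluorescence (Ex/Em 480/540) was read kinetically for 3 min.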

[5] = G protein-coupled receptor (GPCR) small molecule agonists, calcium flux assay: HEK293 wild type cell line counter screen (AID 1920065)
Method in brief: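 Cells were plated and cultured 18 h at 37 C/5% CO2, then loaded with calcium dye for 1 h at 37 C. Compounds in DMSO were pin-transferred in agonist mode, and fluorescence (Ex/Em 480/540) was read kinetically for 3 min at 1 s intervals.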

[6] = p53 small molecule agonists, cell-based qHTS assay with human liver microsomes (AID 1963577);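 note: p53 response element beta-lactamase reporter cells with liver microsomes plus NADPH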
Method in brief: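 HLM-supplemented p53RE-bla reporter assay: 16 h compound exposure at 37 C, microsomes and NADPH each 0.5 mg/mL final, read by fluorescence intensity.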

[7] = p53 small molecule agonists, cell-based qHTS assay with rat liver microsomes (AID 1963578)
Method in brief: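 Quantitative HTS of the Tox21 10K library: p53RE-bla cells, rat liver microsomes plus NADPH at 0.5 mg/mL final each, 16 h at 37 C, beta-lactamase fluorescence detection.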

[8] = p53 small molecule agonists, cell-based qHTS assay with human liver microsomes: qHTS cell viability counter screen (AID 1963579); note: nearly all actives have a fitted effect of over 45% in size; note: potency is the fitted concentration of half-maximal effect
Method in brief: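 Viability of p53RE-bla cells is measured as CellTiter-Glo luminescence following a 16 h, 37 C incubation with compound, liver microsomes from human donors and NADPH.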

[9] = p53 small molecule agonists, cell-based qHTS assay with rat liver microsomes: qHTS cell viability counter screen (AID 1963580); note: nearly all actives have a fitted effect of over 45% in size
Method in brief: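 In HCT-116 cells carrying a p53 response element-bla reporter, compounds were metabolically activated in situ by rat liver microsomes with NADPH over 16 h. Cell ATP content then served as the cytotoxicity measure.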

[10] = p53 small molecule agonists, cell-based qHTS assay: qHTS cell viability counter screen (AID 1963581); note: nearly all actives have a fitted effect of over 45% in size
Method in brief: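 p53RE-bla HCT-116 cells were exposed to compounds for 16 h at 37 C; after the beta-lactamase FRET read in the same wells, CellTiter-Glo was added and luminescence (intracellular ATP) read after 30 min at room temperature.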

[11] = p53 small molecule agonists, cell-based qHTS assay (AID 1963582; active = well fitted activation curve with a large enough effect in the signal ratio in the repeat runs, not every such curve was filed as active; the % refers to the signal ratio)
Method in brief: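 p53RE-bla beta-lactamase reporter cells rested 5 h at 37 C/5% CO2, then received compounds in DMSO by pin transfer and were incubated 16 h at 37 C. LiveBLAzer B/G FRET substrate was loaded for 2 h at room temperature before fluorescence reading.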

[12] = cAMP Responsive Elements (CRE) small molecule agonists, cell-based qHTS assay (AID 1963590)
Method in brief: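 CRE-bla HEK 293T cells in DMEM with 10% dialyzed FBS, NEAA, pyruvate and 25 mM HEPES were plated 18 h at 37 C/5% CO2, then exposed to compounds in DMSO for 3 h before LiveBLAzer B/G FRET substrate addition.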

[13] = cAMP Responsive Elements (CRE) small molecule antagonists, cell-based qHTS assay (AID 1963591; active = well fitted inhibition curve with a large enough effect in the signal ratio in the repeat runs, not every such curve was filed as active; the % refers to the signal ratio)
Method in brief: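 CRE-bla HEK293T cells were plated 18 h at 37 °C/5% CO2, pinned with compound in DMSO, then stimulated with NKH477 at 0.25 uM final for 3 h. LiveBLAzer B/G FRET substrate was added and plates incubated 2 h at room temperature.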

[14] = molecular target: Beta-2 adrenergic receptor (Homo sapiens) (UniProt P07550); test: Adrenergic beta2 receptor (ADRB2) small molecule antagonists, cell-based qHTS assay (AID 1963592); note: series mostly up to about 92 µM; nearly all actives have a fitted effect of over 50% in size
Method in brief: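 Cells (CHO, stable ADRB2 overexpression) incubated 18-20hr at 37C; compounds added from DMSO; agonist mix (1nM isoproterenol, 100uM IBMX, 25uM Ro-20-1724) added; 0.5hr RT; d2-cAMP and anti-cAMP-cryptate added; 1hr RT; 665/615 nm read.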

[15] = molecular target: D(2) dopamine receptor (Homo sapiens) (UniProt P14416); test: Dopamine D2 receptor (DRD2) small molecule agonists, cell-based qHTS assay (AID 1963594); note: nearly all actives have a fitted effect of over 35% in size
Method in brief: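 HEK293 cells stably expressing DRD2 were cultured 24 h at 37 C, then given Ro20-1724 (0.1 mM final) and compounds for 10 min at room temperature. NKH477 (200nM) was then added for 30 min. cAMP was read by HTRF.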

[16] = molecular target: D(2) dopamine receptor (Homo sapiens) (UniProt P14416); test: Dopamine D2 receptor (DRD2) small molecule antagonists, cell-based qHTS assay (AID 1963595; active = well fitted inhibition curve with a large enough effect in the signal ratio in the repeat runs, with a control signal flat; the % refers to the signal ratio)
Method in brief: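 Antagonism was scored as restored cAMP in HEK293-DRD2 cells. These cells were stimulated with 200 nM NKH477 and 12 nM quinpirole for 30 min at room temperature, in the presence of 0.1 mM Ro20-1724.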

[17] = molecular target: Beta-2 adrenergic receptor (Homo sapiens) (UniProt P07550); test: Adrenergic beta2 receptor (ADRB2) small molecule agonists, cell-based qHTS assay (AID 1963593);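 note: CHO cells stably overexpressing human ADRB2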
Method in brief: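 CHO cells stably over-expressing ADRB2 were plated overnight at 37C, then dosed with compounds plus a stimulation mix containing 100uM IBMX and 25uM Ro-20-1724 for 0.5hr at room temperature. cAMP was measured by HTRF competition, 1hr.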

[18] = molecular target: 5-hydroxytryptamine receptor 2A (Homo sapiens) (UniProt P28223); test: 5-hydroxytryptamine receptor 2A (HTR2A) small molecule agonists, cell-based qHTS assay (AID 1963587); note: nearly all actives have a fitted effect of over 30% in size
Method in brief: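 HTR2A-CHO cells, plated 18 h at 37 C/5% CO2, dye-loaded 1 h at 37 C; compounds in DMSO added by pin tool (agonist mode). Intracellular calcium flux read as kinetic fluorescence on FDSS over 2 min at 1 s intervals.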

[19] = molecular target: Muscarinic acetylcholine receptor M1 (Homo sapiens) (UniProt P11229); test: Cholinergic receptor muscarinic 1 (CHRM1) small molecule antagonists, cell-based qHTS assay (AID 1963588); note: nearly all actives have a fitted effect of over 40% in size
Method in brief: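 CHRM1-CHO calcium-flux assay, antagonist mode. Cells were seeded 18 h, dye-loaded 1 h at 37 C and given compound for 5 min at RT, then acetylcholine was added at 50nM. FDSS fluorescence was read 3 min; 15 concentrations, three runs.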

[20] = molecular target: Muscarinic acetylcholine receptor M1 (Homo sapiens) (UniProt P11229); test: Cholinergic receptor muscarinic 1 (CHRM1) small molecule agonists, cell-based qHTS assay (AID 1963589); note: nearly all actives have a fitted effect of over 35% in size
Method in brief: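 CHO cells stably expressing human CHRM1, seeded 18 h at 37 C/5% CO2, dye-loaded 1 h at 37 C, then given compound in agonist mode; intracellular calcium fluorescence read kinetically at 1 s intervals. Fifteen concentrations, three independent runs.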

Chain of 5-hydroxytryptamine receptor 2A (Homo sapiens) (P28223 whole entry, looked up): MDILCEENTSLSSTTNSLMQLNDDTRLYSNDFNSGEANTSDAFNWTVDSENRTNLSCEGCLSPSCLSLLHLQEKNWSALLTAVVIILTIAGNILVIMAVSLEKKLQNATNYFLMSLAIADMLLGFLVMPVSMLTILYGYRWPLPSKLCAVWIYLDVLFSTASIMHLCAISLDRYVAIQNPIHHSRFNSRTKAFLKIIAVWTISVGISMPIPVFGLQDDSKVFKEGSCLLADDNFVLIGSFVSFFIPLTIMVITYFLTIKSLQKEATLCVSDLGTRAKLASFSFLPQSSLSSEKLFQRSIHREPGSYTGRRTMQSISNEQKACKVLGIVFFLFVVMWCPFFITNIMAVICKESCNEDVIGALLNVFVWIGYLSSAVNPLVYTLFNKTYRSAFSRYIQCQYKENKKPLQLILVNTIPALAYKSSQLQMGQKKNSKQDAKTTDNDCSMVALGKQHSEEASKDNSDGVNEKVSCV
Chain of Beta-2 adrenergic receptor (Homo sapiens) (P07550 whole entry, looked up): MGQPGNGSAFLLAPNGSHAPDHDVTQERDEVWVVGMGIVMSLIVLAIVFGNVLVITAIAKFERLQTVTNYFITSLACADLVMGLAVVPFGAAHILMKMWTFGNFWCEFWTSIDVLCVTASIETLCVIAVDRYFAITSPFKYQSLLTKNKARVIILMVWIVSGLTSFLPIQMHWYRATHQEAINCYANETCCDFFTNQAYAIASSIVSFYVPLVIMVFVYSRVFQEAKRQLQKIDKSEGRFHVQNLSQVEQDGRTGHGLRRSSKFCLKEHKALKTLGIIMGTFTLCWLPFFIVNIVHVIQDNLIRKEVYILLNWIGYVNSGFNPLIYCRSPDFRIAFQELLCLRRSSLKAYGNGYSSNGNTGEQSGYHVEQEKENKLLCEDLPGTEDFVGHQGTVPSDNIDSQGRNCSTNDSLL
Chain of D(2) dopamine receptor (Homo sapiens) (P14416 whole entry, looked up): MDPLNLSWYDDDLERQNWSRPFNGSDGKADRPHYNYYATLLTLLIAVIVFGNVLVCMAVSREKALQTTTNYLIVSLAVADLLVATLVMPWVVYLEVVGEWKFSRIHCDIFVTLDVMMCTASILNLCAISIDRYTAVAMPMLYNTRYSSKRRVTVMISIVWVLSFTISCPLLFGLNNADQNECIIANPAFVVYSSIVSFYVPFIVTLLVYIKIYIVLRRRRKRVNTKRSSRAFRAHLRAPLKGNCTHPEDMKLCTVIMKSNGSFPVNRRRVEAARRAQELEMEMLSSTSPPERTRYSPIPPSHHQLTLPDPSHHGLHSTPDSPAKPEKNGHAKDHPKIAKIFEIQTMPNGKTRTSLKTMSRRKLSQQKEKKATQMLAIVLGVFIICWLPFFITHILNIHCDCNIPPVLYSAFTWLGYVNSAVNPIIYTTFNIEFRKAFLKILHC
Chain of Gonadotropin-releasing hormone receptor (Homo sapiens) (P30968 whole entry, looked up): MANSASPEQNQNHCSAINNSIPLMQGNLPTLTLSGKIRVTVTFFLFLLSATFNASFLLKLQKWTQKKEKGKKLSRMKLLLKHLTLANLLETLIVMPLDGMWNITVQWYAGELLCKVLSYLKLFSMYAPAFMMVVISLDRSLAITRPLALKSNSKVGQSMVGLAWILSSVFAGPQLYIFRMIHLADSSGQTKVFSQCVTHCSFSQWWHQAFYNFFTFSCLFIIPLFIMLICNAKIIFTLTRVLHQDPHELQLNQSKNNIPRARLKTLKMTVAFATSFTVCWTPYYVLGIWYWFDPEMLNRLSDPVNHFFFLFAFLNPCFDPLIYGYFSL
Chain of KiSS-1 receptor (Homo sapiens) (Q969F8 whole entry, looked up): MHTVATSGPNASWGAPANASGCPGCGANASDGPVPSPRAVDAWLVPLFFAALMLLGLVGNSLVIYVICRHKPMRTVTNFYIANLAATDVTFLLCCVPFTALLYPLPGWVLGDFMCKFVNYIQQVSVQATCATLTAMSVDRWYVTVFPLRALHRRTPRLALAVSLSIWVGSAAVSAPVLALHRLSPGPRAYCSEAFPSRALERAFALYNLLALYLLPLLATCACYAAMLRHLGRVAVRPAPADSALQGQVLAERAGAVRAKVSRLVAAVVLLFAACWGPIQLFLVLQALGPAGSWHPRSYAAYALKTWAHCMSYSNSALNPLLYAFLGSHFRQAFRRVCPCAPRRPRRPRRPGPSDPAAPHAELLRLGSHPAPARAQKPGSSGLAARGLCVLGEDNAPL
Chain of Muscarinic acetylcholine receptor M1 (Homo sapiens) (P11229 whole entry, looked up): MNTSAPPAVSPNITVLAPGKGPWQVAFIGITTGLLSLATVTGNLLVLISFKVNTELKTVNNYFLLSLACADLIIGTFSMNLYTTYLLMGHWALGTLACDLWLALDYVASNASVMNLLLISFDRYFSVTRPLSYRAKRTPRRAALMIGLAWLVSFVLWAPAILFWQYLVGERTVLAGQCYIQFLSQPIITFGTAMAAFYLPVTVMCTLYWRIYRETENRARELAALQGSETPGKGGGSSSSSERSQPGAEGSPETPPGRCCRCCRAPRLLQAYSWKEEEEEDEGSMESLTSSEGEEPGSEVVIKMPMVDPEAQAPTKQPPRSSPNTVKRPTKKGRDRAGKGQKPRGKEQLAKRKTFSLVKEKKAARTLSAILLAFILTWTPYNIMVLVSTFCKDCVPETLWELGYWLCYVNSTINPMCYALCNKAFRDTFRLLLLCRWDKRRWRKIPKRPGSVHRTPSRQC

Row | Structure (SMILES) | Potency [1] | Potency [2] | Potency [3] | Potency [4] | Potency [5] | Potency [6] | Potency [7] | Potency [8] | Potency [9] | Potency [10] | Potency [11] | Potency [12] | Potency [13] | Potency [14] | Potency [15] | Potency [16] | Potency [17] | Potency [18] | Potency [19] | Potency [20]
1 | C[C@]12C=CC(=O)C=C1CC[C@@H]1[C@@H]2C(=O)C[C@@]2(C)[C@H]1CC[C@]2(O)C(=O)CO | inactive | inactive | inactive | inactive | inactive | inactive | inactive | inactive | inactive | inactive | inactive | inactive | inactive | inactive | inactive | inactive |  |  |  | 
2 | CC(C)Cc1ccc(C(C)C(=O)O)cc1 (configuration not stated) | inactive | inactive | inactive | inactive | inactive | inactive | inactive | inactive | inactive | inactive | inactive |  | inactive | inactive | inactive | inactive | inactive |  |  | 
3 | CCOC(=O)C(C)(C)Oc1ccc(Cl)cc1 | inactive | inactive | inactive | inactive | inactive | inactive | inactive | inactive | inactive | inactive | inactive | inactive |  | inactive | inactive | inactive | inactive |  |  | 
4 | CC(C)(C#N)c1cc(Cn2cncn2)cc(C(C)(C)C#N)c1 | inactive | inactive | inactive | inactive | inactive | inactive | inactive | inactive | inactive | inactive | inactive |  | inactive | inactive | inactive | inactive | inactive |  |  | 
5 | CC(=O)Oc1c(C)c(C)c2c(c1C)CC[C@@](C)(CCC[C@H](C)CCC[C@H](C)CCCC(C)C)O2 | inactive | inactive | inactive | inactive | inactive | inactive | inactive | inactive | inactive | inactive | inactive | inactive | inactive |  | inactive | inactive | inactive | inactive | inactive | inactive
6 | CC1(C)O[C@@H]2C[C@H]3[C@@H]4C[C@H](F)C5=CC(=O)CC[C@]5(C)[C@H]4[C@@H](O)C[C@]3(C)[C@]2(C(=O)CO)O1 | inactive | inactive | inactive | inactive | inactive | inactive | inactive | inactive | inactive | inactive | inactive | inactive |  | inactive | inactive | inactive |  |  |  | 
7 | CC1Cc2ccccc2N1NC(=O)c1ccc(Cl)c(S(N)(=O)=O)c1 (configuration not stated) | inactive | inactive | inactive | inactive | inactive | inactive | inactive | inactive | inactive | inactive | inactive | inactive | inactive | inactive | inactive | inactive | inactive |  |  | 
8 | C[C@H]1C[C@@H]2[C@H]([C@@H](O)C[C@@]3(C)[C@H]2CC[C@]3(O)C(=O)CO)[C@@]2(C)C=CC(=O)C=C12 | inactive | inactive | inactive | inactive | inactive | inactive | inactive | inactive | inactive | inactive | inactive | inactive |  | inactive | inactive | inactive | inactive |  |  | 
9 | C[C@H]1C[C@H]2[C@@H]3CCC4=CC(=O)C=C[C@]4(C)[C@@]3(F)[C@@H](O)C[C@]2(C)[C@@]1(O)C(=O)CO | inactive | inactive | inactive | inactive | inactive | inactive | inactive | inactive and 793 nM (active) | inactive | inactive | inactive | inactive | inactive | inactive |  | inactive | inactive |  |  | 
10 | Cc1cc(C)c(O)c(C)c1 | inactive | inactive | inactive | inactive | inactive | inactive | inactive | inactive | inactive | inactive | inactive |  | inactive | inactive | inactive | inactive | inactive | inactive | inactive | inactive
11 | [Na+] | inactive | inactive | inactive | inactive | inactive | inactive | inactive | inactive | inactive | inactive | inactive | inactive | inactive | inactive | inactive | inactive | inactive | inactive | inactive | 
12 | NC(=O)NO | inactive | inactive | inactive | inactive | inactive | inactive | inactive | inactive | inactive | inactive | inactive | inactive | inactive | inactive | inactive | inactive | inactive |  |  | 
13 | NC(CO)(CO)CO | inactive | inactive | inactive | inactive | inactive | inactive | inactive | inactive | inactive | inactive | inactive | inactive |  | inactive | inactive | inactive | inactive |  |  | 
14 | NC(N)=Nc1nc(CSCC/C(N)=N/S(N)(=O)=O)cs1 | inactive | inactive | inactive | inactive | inactive | inactive | inactive | inactive | inactive | inactive | inactive | inactive | inactive | inactive | inactive | inactive | inactive |  |  | 
15 | Cc1ccncc1 | inactive | inactive | inactive | inactive | inactive | inactive | inactive | inactive | inactive | inactive | inactive | inactive | inactive | inactive | inactive | inactive |  | inactive | inactive | inactive
16 | C[C@@H](O)[C@H]1C(=O)N2C(C(=O)O)=C(S[C@@H]3CN[C@H](C(=O)N(C)C)C3)[C@H](C)[C@H]12 | inactive | inactive | inactive | inactive | inactive | inactive | inactive | inactive | inactive | inactive | inactive |  | inactive | inactive | inactive | inactive | inactive |  |  | 
17 | NC(N)=NC(=O)c1nc(Cl)c(N)nc1N | inactive | inactive | inactive | inactive | inactive | inactive | inactive | inactive | inactive | inactive | inactive | inactive | inactive | inactive | inactive | inactive | inactive |  |  | 
